Data published in PubChem BioAssay (Tox21).
Results filed as inconclusive are left out. Calls of active or inactive are those of the source. Unless noted, the call rests on the fitted dose curve; in most records, active means well fitted curve in the direction sought with a large enough effect in the repeat runs; inconclusive means weak or mixed curves; inactive means no such curve, though single readings can be large; an effect the other way counts as inactive or inconclusive.

How the values were obtained:
[1] = qHTS assay to identify aromatase inhibitors - cell viability counter screen (AID 743084);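 further: cells stimulated with testosterone during compound exposure; nearly all actives have a fitted effect of over 55% in size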; further: potency means the concentration at half of the fitted maximal effect
[2] = qHTS assay to identify small molecule that activate the aryl hydrocarbon receptor (AhR) signaling pathway - cell viability counter screen (AID 743086);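 further: HepG2 liver cells carrying the AhR DRE luciferase reporter; series mostly up to about 70 µM; nearly all actives have a fitted effect of over 45% in size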
Method in brief: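 Cytotoxicity counter screen: CellTiter-Fluor signal (30 min, 37 C) in 4000 HepG2 cells/well carrying the DRE-luciferase reporter, following 24 h compound exposure at 37 C.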

[3] = target: Peroxisome proliferator-activated receptor gamma (Homo sapiens) (UniProt P37231); test: qHTS assay to identify small molecule agonists of the peroxisome proliferator-activated receptor gamma (PPARg) signaling pathway (AID 743094; active means well fitted activation curve with a large enough effect in the signal ratio in the repeat runs, not every such curve was filed as active; the % refers to the signal ratio)
Chain of Peroxisome proliferator-activated receptor gamma (Homo sapiens) (P37231 whole entry, looked up): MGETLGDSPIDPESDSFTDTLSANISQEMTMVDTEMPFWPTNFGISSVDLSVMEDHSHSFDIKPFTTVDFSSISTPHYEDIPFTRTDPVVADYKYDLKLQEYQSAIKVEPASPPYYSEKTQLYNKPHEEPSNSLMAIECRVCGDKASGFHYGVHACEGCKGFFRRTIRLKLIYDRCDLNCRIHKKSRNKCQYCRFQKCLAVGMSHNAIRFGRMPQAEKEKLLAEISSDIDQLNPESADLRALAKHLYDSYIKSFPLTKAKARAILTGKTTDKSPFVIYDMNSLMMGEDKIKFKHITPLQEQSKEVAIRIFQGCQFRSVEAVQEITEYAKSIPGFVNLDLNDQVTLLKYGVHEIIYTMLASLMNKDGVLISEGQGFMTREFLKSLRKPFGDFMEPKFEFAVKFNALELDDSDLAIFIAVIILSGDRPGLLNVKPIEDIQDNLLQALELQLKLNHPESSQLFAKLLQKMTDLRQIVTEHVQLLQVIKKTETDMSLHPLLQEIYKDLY
Method in brief: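 Cells from the PPARg UAS-bla HEK293H line are plated and incubated 5 h at 37C. Compounds in DMSO are pinned in and left 17 h at 37C. LiveBLAzer B/G substrate is then added for 1 h at room temperature before fluorescence is measured.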

[4] = target: Peroxisome proliferator-activated receptor gamma (Homo sapiens) (UniProt P37231); test: qHTS assay to identify small molecule antagonists of the peroxisome proliferator-activated receptor gamma (PPARg) signaling pathway (AID 743191; calls by dose curve; further: series mostly up to about 63 µM; nearly all actives have a fitted effect of over 30% in size)
Method in brief: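 Beta-lactamase reporter under UAS control in HEK293H PPARg-bla cells; compound treatment 17 h at 37C. Read-out: fluorescence intensity after 1 h room-temperature incubation with LiveBLAzer B/G FRET substrate.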

[5] = qHTS assay to identify small molecule antagonists of the peroxisome proliferator-activated receptor gamma (PPARg) signaling pathway - cell viability counter screen (AID 743194); further: nearly all actives have a fitted effect of over 55% in size
Method in brief: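 Viability was measured as CellTiter-Glo luminescence in GeneBLAzer PPARg UAS-bla HEK293H cells. These cells had been exposed 17 h at 37 C to compounds together with rosiglitazone at 50 nM final, with the beta-lactamase readout taken in the same wells.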

[6] = qHTS assay for small molecule agonists of the antioxidant response element (ARE) signaling pathway (AID 743202; active means well fitted activation curve with a large enough effect in the signal ratio in the repeat runs, not every such curve was filed as active; the % refers to the signal ratio)
Method in brief: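 After 16 hours of compound treatment at 37 C, HepG2 cells with a stably integrated ARE-driven beta-lactamase reporter were loaded 2 hours at room temperature with LiveBLAzer B/G FRET substrate and fluorescence intensity measured.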

[7] = qHTS assay for small molecule agonists of the antioxidant response element (ARE) signaling pathway - cell viability counter screen (AID 743203; calls by dose curve; further: nearly all actives have a fitted effect of over 55% in size)
Method in brief: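 Cytotoxicity was tested in parallel with the ARE reporter screen. ARE-bla HepG2 cells were exposed to compounds for 16 hrs, and viability was taken from CellTiter-Glo luminescence.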

[8] = qHTS assay for small molecule activators of the heat shock response signaling pathway - cell viability counter screen (AID 743209); further: nearly all actives have a fitted effect of over 50% in size
Method in brief: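 Cytotoxicity counter screen run in parallel with the HSE beta-lactamase reporter, using the same wells. HeLa HSE-bla cells received compound for 5 h at 37 C; ATP-based CellTiter-Glo luminescence was measured after 30 min at room temperature.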

[9] = qHTS assay for small molecule activators of the heat shock response signaling pathway (AID 743210; active means well fitted activation curve with a large enough effect in the signal ratio in the repeat runs, with a control signal flat, not every such curve was filed as active; the % refers to the signal ratio; further: series mostly up to about 63 µM)
Method in brief: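 Compound exposure lasted 5 h at 37 C in HeLa cells carrying a heat-shock-element-driven beta-lactamase reporter. Read-out: fluorescence intensity after 2.5 h room-temperature loading with LiveBLAzer B/G FRET substrate.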

[10] = qHTS assay to identify small molecule agonists of the peroxisome proliferator-activated receptor delta (PPARd) signaling pathway - cell viability counter screen (AID 743211); further: nearly all actives have a fitted effect of over 55% in size
Method in brief: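 Tox21 library compounds, delivered in DMSO, were incubated 17 h with PPARd-bla HEK293H cells; cytotoxicity was taken from CellTiter-Glo luminescence read 30 min after reagent addition.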

[11] = target: Peroxisome proliferator-activated receptor delta (Homo sapiens) (UniProt Q03181); test: qHTS assay to identify small molecule agonists of the peroxisome proliferator-activated receptor delta (PPARd) signaling pathway (AID 743212; calls by dose curve)
Chain of Peroxisome proliferator-activated receptor delta (Homo sapiens) (Q03181 whole entry, looked up): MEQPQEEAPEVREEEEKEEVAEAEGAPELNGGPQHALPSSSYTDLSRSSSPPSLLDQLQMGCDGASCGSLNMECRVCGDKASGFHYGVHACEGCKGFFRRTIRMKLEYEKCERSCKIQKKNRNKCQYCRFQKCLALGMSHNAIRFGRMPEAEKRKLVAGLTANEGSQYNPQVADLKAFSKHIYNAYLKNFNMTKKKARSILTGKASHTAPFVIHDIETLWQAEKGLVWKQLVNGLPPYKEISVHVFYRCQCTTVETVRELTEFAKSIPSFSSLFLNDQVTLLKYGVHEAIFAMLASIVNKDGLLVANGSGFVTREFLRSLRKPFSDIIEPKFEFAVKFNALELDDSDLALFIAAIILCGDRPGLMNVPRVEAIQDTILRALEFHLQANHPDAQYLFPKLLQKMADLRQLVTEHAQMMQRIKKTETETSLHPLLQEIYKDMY
Method in brief: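 Beta-lactamase reporter readout: a ratiometric FRET signal from the LiveBLAzer substrate after 2 h at room temperature. Compound exposure at 37 °C in PPARδ-bla HEK293H cells driven by an upstream activator sequence.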

[12] = qHTS assay to identify small molecule antagonists of the peroxisome proliferator-activated receptor delta (PPARd) signaling pathway - cell viability counter screen (AID 743213); further: nearly all actives have a fitted effect of over 50% in size
Method in brief: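 PPARd-bla HEK293H cells (3000/well) got compound plus 300 nM L165041 agonist for 17 h at 37 C. Viability in the same wells came from CellTiter-Glo luminescence after 30 min at room temperature.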

[13] = target: Peroxisome proliferator-activated receptor delta (Homo sapiens) (UniProt Q03181); test: qHTS assay to identify small molecule antagonists of the peroxisome proliferator-activated receptor delta (PPARd) signaling pathway (AID 743215; active means well fitted inhibition curve with a large enough effect in the signal ratio in the repeat runs, not every such curve was filed as active; the % refers to the signal ratio;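 further: cells stimulated with agonist L165041 at 300 nM final during compound exposure; series mostly up to about 62 µM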)
Method in brief: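 Cells: HEK293H with a UAS-driven beta-lactamase reporter responsive to PPARd. Compounds were co-added with L165041 (300 nM, final) and incubated 17 h at 37 C before a 2 h room-temperature FRET substrate step and fluorescence reading.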

[14] = qHTS assay to identify small molecule agonists of the farnesoid-X-receptor (FXR) signaling pathway - cell viability counter screen (AID 743218); further: nearly all actives have a fitted effect of over 45% in size
Method in brief: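 Cells were seeded, left 5 h at 37 C and 5% CO2, then dosed with compound in DMSO for 16 h. After the beta-lactamase FRET read, CellTiter-Glo was added and luminescence measured 30 min later.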

[15] = qHTS assay to identify small molecule antagonists of the farnesoid-X-receptor (FXR) signaling pathway - cell viability counter screen (AID 743221; active means well fitted cell-killing curve with a large enough effect in the repeat runs, not every such curve was filed as active; further: nearly all actives have a fitted effect of over 50% in size)
Method in brief: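 Cytotoxicity is taken from ATP luminescence (CellTiter-Glo, 30 min, room temperature) in FXR-bla HEK 293T cells previously incubated 16 h at 37 C with compound and chenodeoxycholic acid at 50 uM final.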

[16] = target: Vitamin D3 receptor (Homo sapiens) (UniProt P11473); test: qHTS assay to identify small molecule agonists of the vitamin D receptor (VDR) signaling pathway (AID 743222; calls by dose curve)
Chain of Vitamin D3 receptor (Homo sapiens) (P11473 whole entry, looked up): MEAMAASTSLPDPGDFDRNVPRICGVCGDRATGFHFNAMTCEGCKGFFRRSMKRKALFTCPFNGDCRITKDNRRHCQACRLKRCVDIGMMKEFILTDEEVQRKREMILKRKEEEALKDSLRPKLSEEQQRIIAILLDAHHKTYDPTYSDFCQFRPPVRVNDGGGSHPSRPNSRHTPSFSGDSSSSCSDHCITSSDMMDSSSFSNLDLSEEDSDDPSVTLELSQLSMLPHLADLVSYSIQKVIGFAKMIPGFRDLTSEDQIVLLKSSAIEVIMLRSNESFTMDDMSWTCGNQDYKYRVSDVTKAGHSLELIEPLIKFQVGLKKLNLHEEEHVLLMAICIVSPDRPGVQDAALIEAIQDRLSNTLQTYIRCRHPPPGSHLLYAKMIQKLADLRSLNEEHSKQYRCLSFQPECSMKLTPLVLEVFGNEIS
Method in brief: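 Cells carrying a VDR-driven beta-lactamase reporter are seeded at 2,000 per well and rested 4 h. Compounds in DMSO are added for 16 h at 37C, and FRET substrate fluorescence is measured after 2 h at room temperature.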

[17] = target: Aryl hydrocarbon receptor (Homo sapiens) (UniProt P35869); test: qHTS assay to identify small molecule that activate the aryl hydrocarbon receptor (AhR) signaling pathway (AID 743085); further: nearly all actives have a fitted effect of over 15% in size; further: potency means the concentration at half of the fitted maximal effect;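 on activation: HG2L7.5c1 human HepG2 liver cells with stably integrated DRE-driven firefly reporter; series mostly up to about 70 µM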
Chain of Aryl hydrocarbon receptor (Homo sapiens) (P35869 whole entry, looked up): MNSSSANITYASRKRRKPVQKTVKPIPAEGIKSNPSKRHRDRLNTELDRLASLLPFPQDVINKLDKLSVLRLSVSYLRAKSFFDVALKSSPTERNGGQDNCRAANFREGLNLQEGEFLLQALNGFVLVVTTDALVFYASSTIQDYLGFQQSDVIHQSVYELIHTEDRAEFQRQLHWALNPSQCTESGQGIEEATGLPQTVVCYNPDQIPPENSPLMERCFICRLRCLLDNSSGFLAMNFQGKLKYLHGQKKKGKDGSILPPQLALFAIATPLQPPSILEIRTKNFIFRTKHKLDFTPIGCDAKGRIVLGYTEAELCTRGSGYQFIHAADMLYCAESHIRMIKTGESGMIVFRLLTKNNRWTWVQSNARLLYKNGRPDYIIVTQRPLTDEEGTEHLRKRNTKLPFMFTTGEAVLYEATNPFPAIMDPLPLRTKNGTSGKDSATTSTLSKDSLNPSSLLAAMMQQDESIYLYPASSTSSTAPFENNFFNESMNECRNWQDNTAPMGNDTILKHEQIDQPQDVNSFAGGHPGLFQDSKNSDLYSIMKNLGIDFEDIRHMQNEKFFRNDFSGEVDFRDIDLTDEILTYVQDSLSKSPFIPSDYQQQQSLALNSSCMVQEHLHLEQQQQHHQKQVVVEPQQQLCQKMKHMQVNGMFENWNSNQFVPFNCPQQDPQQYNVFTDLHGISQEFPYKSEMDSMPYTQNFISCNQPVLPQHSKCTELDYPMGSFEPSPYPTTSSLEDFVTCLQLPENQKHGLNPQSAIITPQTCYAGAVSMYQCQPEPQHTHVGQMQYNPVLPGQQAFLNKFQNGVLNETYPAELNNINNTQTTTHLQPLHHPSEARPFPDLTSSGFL
Method in brief: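 A multiplexed format paired cell viability (CellTiter-Fluor fluorescence) with AhR-dependent luciferase output (ONE-Glo luminescence) in the same wells of HepG2 DRE-luc cells after 24 h compound exposure at 37C.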

[18] = target: Bile acid receptor (Homo sapiens) (UniProt Q96RI1); test: qHTS assay to identify small molecule antagonists of the farnesoid-X-receptor (FXR) signaling pathway (AID 743217; active means well fitted inhibition curve with a large enough effect in the signal ratio in the repeat runs, not every such curve was filed as active; the % refers to the signal ratio)
Chain of Bile acid receptor (Homo sapiens) (Q96RI1 whole entry, looked up): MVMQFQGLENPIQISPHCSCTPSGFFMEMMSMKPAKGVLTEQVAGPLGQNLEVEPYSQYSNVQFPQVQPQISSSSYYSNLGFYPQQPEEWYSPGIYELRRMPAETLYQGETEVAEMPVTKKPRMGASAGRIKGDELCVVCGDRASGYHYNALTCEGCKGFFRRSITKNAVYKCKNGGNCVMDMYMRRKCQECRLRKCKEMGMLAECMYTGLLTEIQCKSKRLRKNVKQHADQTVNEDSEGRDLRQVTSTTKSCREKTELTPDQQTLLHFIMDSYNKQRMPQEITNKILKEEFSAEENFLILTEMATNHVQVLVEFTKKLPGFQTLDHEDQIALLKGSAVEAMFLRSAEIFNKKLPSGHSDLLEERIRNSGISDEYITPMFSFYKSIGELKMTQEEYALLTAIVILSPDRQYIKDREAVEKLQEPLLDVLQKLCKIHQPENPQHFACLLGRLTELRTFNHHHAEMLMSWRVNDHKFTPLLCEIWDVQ
Method in brief: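 Cells carrying a UAS-driven beta-lactamase reporter (GeneBLAzer FXR-UAS-bla HEK 293T) were plated and rested 5 h at 37 °C. Compounds in DMSO were added alongside chenodeoxycholic acid agonist at 50 uM final and left 16 h at 37 °C before FRET substrate readout.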

[19] = target: Bile acid receptor (Homo sapiens) (UniProt Q96RI1); test: qHTS assay to identify small molecule agonists of the farnesoid-X-receptor (FXR) signaling pathway (AID 743220; active means well fitted activation curve with a large enough effect in the signal ratio in the repeat runs, not every such curve was filed as active; the % refers to the signal ratio)
Method in brief: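 FXR-UAS-bla HEK 293T cells carrying a UAS-driven beta-lactamase reporter were plated for 5 h at 37C/5% CO2, then exposed to DMSO-dissolved Tox21 10K compounds for 16 h at 37C. A LiveBLAzer B/G FRET substrate was loaded for 2 h at room temperature before fluorescence reading.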

[20] = target: Vitamin D3 receptor (Homo sapiens) (UniProt P11473); test: qHTS assay to identify small molecule antagonists of the vitamin D receptor (VDR) signaling pathway (AID 743223; active means well fitted inhibition curve with a large enough effect in the signal ratio in the repeat runs, not every such curve was filed as active; the % refers to the signal ratio)
Method in brief: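 Quantitative HTS in VDR-bla reporter cells stimulated with 1alpha,25-dihydroxyvitamin D3, 3 nM final. Compound exposure 16 h, 37C, 5% CO2. Read-out: beta-lactamase FRET substrate fluorescence, 2 h RT.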
On the % scale 0 is the no-effect control and ±100 the full control effect.

CCCO
inactive: Potency [1] | Potency [2] | outcome [3] | Potency [4] | outcome [5] | Potency [6] | outcome [7] | outcome [8] | outcome [9] | outcome [10] | outcome [11] | outcome [12] | outcome [13] | Potency [14] | outcome [15] | outcome [16]

CCC1Nc2cc(Cl)c(S(N)(=O)=O)cc2S(=O)(=O)N1 (centres undefined)
inactive: Potency [1] | Potency [17] | Potency [2] | outcome [5] | Potency [6] | outcome [7] | outcome [12] | outcome [13] | outcome [18] | Potency [14] | outcome [19] | outcome [15] | outcome [16]

CC(C)CCO
inactive: Potency [1] | Potency [2] | outcome [3] | Potency [4] | outcome [5] | Potency [6] | outcome [7] | outcome [8] | outcome [9] | outcome [10] | outcome [11] | outcome [12] | outcome [13] | outcome [15] | outcome [16]

CC(C)(CO)[C@@H](O)C(=O)NCCCO
inactive: Potency [1] | Potency [2] | outcome [3] | Potency [4] | outcome [5] | Potency [6] | outcome [7] | outcome [8] | outcome [9] | outcome [11] | outcome [12] | outcome [13] | outcome [18] | outcome [19] | outcome [15] | outcome [16] | outcome [20]

CC(C)SCc1ccco1
inactive: Potency [1] | Potency [2] | outcome [3] | Potency [4] | outcome [5] | Potency [6] | outcome [7] | outcome [8] | outcome [9] | outcome [10] | outcome [11] | outcome [13] | Potency [14]

CCCCCCCCCCCCCCCCI
inactive: Potency [1] | Potency [2] | outcome [3] | Potency [4] | outcome [5] | Potency [6] | outcome [7] | outcome [8] | outcome [9] | outcome [11] | outcome [12] | outcome [13] | Potency [14] | outcome [19] | outcome [15] | outcome [16] | outcome [20]

NC(=O)NNC(N)=O
inactive: Potency [1] | Potency [17] | Potency [2] | outcome [3] | outcome [7] | outcome [8] | outcome [9] | outcome [10] | outcome [11] | outcome [12] | outcome [13] | outcome [18] | outcome [15] | outcome [16]

O=CO
inactive: activity change, negative = cytotoxicity [1] -4.37% [at 8.47 µM] | activation [17] 0.579% [at 8.47 µM] | viability change, negative = cytotoxic [2] -0.0332% [at 8.47 µM] | activity change, negative = cytotoxicity [5] 15.3% [at 5.95 µM] | activation [6] -2.02% [at 8.36 µM] | viability change, negative = cytotoxic [7] -3% [at 8.36 µM] | activity change, negative = cytotoxicity [8] 8.14% [at 5.95 µM] | activation [9] -1.54% [at 5.95 µM] | activity change, negative = cytotoxicity [10] 1.94% [at 5.95 µM] | viability change, negative = cytotoxic [12] 11.9% [at 6.26 µM] | viability change, negative = cytotoxic [14] 0.465% [at 5.95 µM] | activity change, negative = cytotoxicity [15] -2.88% [at 5.95 µM] | activation [16] -1.04% [at 6.01 µM] | activity change, negative = inhibition [20] 3.44% [at 6.95 µM]

COc1cccc2sc(N)nc12
inactive: Potency [1] | Potency [2] | outcome [3] | Potency [6] | outcome [7] | outcome [8] | outcome [9] | outcome [10] | outcome [11] | outcome [12] | outcome [13] | outcome [18] | outcome [19] | outcome [15] | outcome [16] | outcome [20]
active: Potency [17] 27.5 µM

Nc1cc(C(=O)O)ccc1Cl
inactive: Potency [1] | Potency [2] | outcome [3] | Potency [4] | outcome [5] | Potency [6] | outcome [7] | outcome [8] | outcome [9] | outcome [10] | outcome [11] | outcome [12] | outcome [13] | outcome [18] | Potency [14] | outcome [19] | outcome [15] | outcome [16]

C1=C\CC/C=C\CC/1
inactive: Potency [1] | Potency [2] | outcome [3] | Potency [4] | outcome [5] | Potency [6] | outcome [7] | outcome [8] | outcome [9] | outcome [10] | outcome [11] | outcome [12] | outcome [13] | Potency [14] | outcome [15] | outcome [16]

CC1=NN(c2ccc(S(=O)(=O)O)cc2)C(=O)C1N=Nc1ccccc1 (centres undefined)
active: Potency [1] 54.5 µM | Potency [17] 24.3 µM
inactive: outcome [3] | outcome [5] | outcome [7] | outcome [8] | outcome [9] | outcome [10] | outcome [11] | outcome [12] | outcome [13] | outcome [15] | outcome [16]

O=c1[nH]c(=O)c2[nH]c(=O)[nH]c2[nH]1
inactive: Potency [1] | Potency [2] | outcome [3] | ratio activity, negative = inhibition [4] -6.65% [at 13.2 µM] | activity change, negative = cytotoxicity [5] -35.1% [at 13.2 µM] | activation [6] 2.83% [at 8.36 µM] | viability change, negative = cytotoxic [7] 8.26% [at 8.36 µM] | activity change, negative = cytotoxicity [8] -0.886% [at 13.2 µM] | activation [9] -0.669% [at 13.2 µM] | activity change, negative = cytotoxicity [10] 7.12% [at 13.2 µM] | activation [11] 2.22% [at 13.2 µM] | ratio activity, negative = inhibition [13] -0.0973% [at 13.7 µM] | activity change, negative = cytotoxicity [15] 0.395% [at 13.2 µM]

CCN1CN(CC)CN(CC)C1
inactive: Potency [1] | Potency [2] | outcome [3] | Potency [4] | outcome [5] | Potency [6] | outcome [7] | outcome [8] | outcome [9] | outcome [11] | outcome [12] | outcome [13] | outcome [18] | Potency [14] | outcome [19] | outcome [15]

CNC(=O)C(c1ccccc1)c1ccccc1
inactive: Potency [17] | Potency [2] | outcome [5] | Potency [6] | outcome [7] | outcome [8] | outcome [10] | Potency [14] | outcome [19] | outcome [15] | outcome [16] | outcome [20]
